Test results: publication PMC11006913
Where a chain is given by its changes, count along the chain named.

What was measured:
Test in all cases: PBM; 200 nM protein, PBS
Conditions in all cases: dsDNA, one strand shown
NKX2-6 [1] = biological target: T1, NKX2-6 (Homo sapiens, UniProt A6NCS4 118-204)
T1 sequence: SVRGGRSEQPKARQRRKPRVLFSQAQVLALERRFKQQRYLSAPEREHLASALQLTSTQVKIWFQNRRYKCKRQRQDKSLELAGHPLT

NKX2-6 [2] = biological target: T2, NKX2-6 (Homo sapiens, UniProt A6NCS4 118-204, F151L)
T2 sequence: T1 sequence with F34L

PAX4 [3] = biological target: T3, PAX4 (Homo sapiens, UniProt O43316 9-242, R200Q)
T3 sequence: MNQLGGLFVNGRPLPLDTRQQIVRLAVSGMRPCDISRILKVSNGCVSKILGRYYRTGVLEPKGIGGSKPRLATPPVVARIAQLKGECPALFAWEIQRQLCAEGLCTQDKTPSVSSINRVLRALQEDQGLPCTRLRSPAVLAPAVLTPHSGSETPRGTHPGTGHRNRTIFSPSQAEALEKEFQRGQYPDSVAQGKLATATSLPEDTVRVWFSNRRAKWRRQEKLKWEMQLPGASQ

PAX4 [4] = biological target: T4, PAX4 (Homo sapiens, UniProt O43316 9-242, F177Y)
T4 sequence: T3 sequence with F169Y, Q192R

NKX3-2 [5] = biological target: NKX3-2 (Homo sapiens, UniProt P78367 192-278, P234S)
NKX3-2 (Homo sapiens, UniProt P78367 192-278, P234S), sequence (P78367 192-278 P234S): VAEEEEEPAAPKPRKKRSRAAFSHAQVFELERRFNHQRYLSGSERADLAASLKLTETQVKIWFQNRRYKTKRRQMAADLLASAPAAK

NKX3-2 [6] = biological target: NKX3-2 (Homo sapiens, UniProt P78367 192-278)
NKX3-2 (Homo sapiens, UniProt P78367 192-278), sequence (P78367 192-278): as the sequence (P78367 192-278 P234S) above, with S43P counted along it

PITX2 = PITX2 (Homo sapiens, UniProt Q99697 72-157)
HOXD13 = HOXD13 (Homo sapiens, UniProt P35453 263-343)
HOXD13, sequence (P35453 263-343): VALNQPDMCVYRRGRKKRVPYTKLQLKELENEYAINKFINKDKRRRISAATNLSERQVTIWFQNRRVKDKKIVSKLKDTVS

SHOX = SHOX (Homo sapiens, UniProt O15266 103-189, R173C)
SHOX, sequence (O15266 103-189 R173C): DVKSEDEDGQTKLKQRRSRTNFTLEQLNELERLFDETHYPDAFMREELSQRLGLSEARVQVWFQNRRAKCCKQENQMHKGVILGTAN

PROP1 [7] = biological target: PROP1 (Homo sapiens, UniProt O75360 56-141)
PROP1 (Homo sapiens, UniProt O75360 56-141), sequence (O75360 56-141): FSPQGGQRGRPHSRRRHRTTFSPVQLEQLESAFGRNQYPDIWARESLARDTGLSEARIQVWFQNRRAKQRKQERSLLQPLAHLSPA

HESX1 = HESX1 (Homo sapiens, UniProt Q9UBX0 95-180, R109Q)
HESX1, sequence (Q9UBX0 95-180 R109Q): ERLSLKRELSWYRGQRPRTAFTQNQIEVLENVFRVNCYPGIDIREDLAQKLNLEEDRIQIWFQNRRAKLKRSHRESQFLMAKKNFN

PROP1 [8] = biological target: PROP1 (Homo sapiens, UniProt O75360 56-141, R99H)
PROP1 (Homo sapiens, UniProt O75360 56-141, R99H), sequence (O75360 56-141 R99H): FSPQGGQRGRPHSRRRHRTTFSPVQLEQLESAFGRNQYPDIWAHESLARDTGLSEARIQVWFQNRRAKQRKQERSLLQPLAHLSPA

PROP1 [9] = biological target: PROP1 (Homo sapiens, UniProt O75360 56-141, F88S)
PROP1 (Homo sapiens, UniProt O75360 56-141, F88S), sequence (O75360 56-141 F88S): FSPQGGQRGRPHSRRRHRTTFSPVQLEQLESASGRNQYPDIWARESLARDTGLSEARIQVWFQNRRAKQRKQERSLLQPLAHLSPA

CRX = CRX (Homo sapiens, UniProt O43186 26-111, R41L)
CRX, sequence (O43186 26-111 R41L): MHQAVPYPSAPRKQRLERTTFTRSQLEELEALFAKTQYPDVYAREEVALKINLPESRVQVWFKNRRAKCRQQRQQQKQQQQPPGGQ

**Q.** With ATGCCCTG as the sequence, how does the binding signal (NKX2-6 [1]) read?
**A.** The binding signal was 9.6 upbm affinity estimate (log intensity, higher = more binding, comparable within an allelic series).

**Q.** What about the binding signal (NKX2-6 [2]) of the same sequence?
**A.** Its binding signal is 9.34 upbm affinity estimate (log intensity, higher = more binding, comparable within an allelic series).

**Q.** What does the source list for CCAAGGCA?
**A.** binding signal (NKX2-6 [1]): 9.52 upbm affinity estimate (log intensity, higher = more binding, comparable within an allelic series); binding signal (NKX2-6 [2]): 9.42 upbm affinity estimate (log intensity, higher = more binding, comparable within an allelic series)

**Q.** Which results are given for GTAAATTA?
**A.** binding signal (PAX4 [3]): 11.9 upbm affinity estimate (log intensity, higher = more binding, comparable within an allelic series); binding signal (PAX4 [4]): 11 upbm affinity estimate (log intensity, higher = more binding, comparable within an allelic series)

**Q.** For GCCGATCC, which binding signal (NKX2-6 [1]) is on record?
**A.** The binding signal was 9.45 upbm affinity estimate (log intensity, higher = more binding, comparable within an allelic series).

**Q.** What about the binding signal (NKX2-6 [2]) of the same sequence?
**A.** The binding signal was 9.3 upbm affinity estimate (log intensity, higher = more binding, comparable within an allelic series).

**Q.** CCGCGCAC was tested. Which binding signal (NKX2-6 [1]) did it give?
**A.** The binding signal was 9.44 upbm affinity estimate (log intensity, higher = more binding, comparable within an allelic series).

**Q.** And the binding signal (NKX2-6 [2])?
**A.** The binding signal was 9.51 upbm affinity estimate (log intensity, higher = more binding, comparable within an allelic series).

**Q.** Which results are given for AGGGACGA?
**A.** binding signal (NKX2-6 [1]): 9.37 upbm affinity estimate (log intensity, higher = more binding, comparable within an allelic series); binding signal (NKX2-6 [2]): 9.28 upbm affinity estimate (log intensity, higher = more binding, comparable within an allelic series)

**Q.** How did the binding signal (NKX2-6 [1]) turn out when AAACACTA was run?
**A.** Its binding signal is 11.5 upbm affinity estimate (log intensity, higher = more binding, comparable within an allelic series).

**Q.** And the binding signal (NKX2-6 [2])?
**A.** The binding signal was 9.97 upbm affinity estimate (log intensity, higher = more binding, comparable within an allelic series).

**Q.** With GCAGTCCC as the sequence, how does the binding signal (NKX2-6 [1]) read?
**A.** The binding signal was 9.36 upbm affinity estimate (log intensity, higher = more binding, comparable within an allelic series).

**Q.** And the binding signal (NKX2-6 [2])?
**A.** The binding signal was 9.32 upbm affinity estimate (log intensity, higher = more binding, comparable within an allelic series).

**Q.** Which binding signal (NKX2-6 [1]) does the source give for CCGGGTCC here?
**A.** Its binding signal is 9.7 upbm affinity estimate (log intensity, higher = more binding, comparable within an allelic series).

**Q.** And the binding signal (NKX2-6 [2])?
**A.** Its binding signal is 9.17 upbm affinity estimate (log intensity, higher = more binding, comparable within an allelic series).

**Q.** What does the source list for ATCTTCAC?
**A.** binding signal (NKX2-6 [1]): 11.1 upbm affinity estimate (log intensity, higher = more binding, comparable within an allelic series); binding signal (NKX2-6 [2]): 9.83 upbm affinity estimate (log intensity, higher = more binding, comparable within an allelic series)

**Q.** CTCTCATC was tested. Which binding signal (NKX2-6 [1]) did it give?
**A.** The binding signal was 11.6 upbm affinity estimate (log intensity, higher = more binding, comparable within an allelic series).

**Q.** What about the binding signal (NKX2-6 [2]) of the same sequence?
**A.** Its binding signal is 9.79 upbm affinity estimate (log intensity, higher = more binding, comparable within an allelic series).

**Q.** What about the binding signal (NKX3-2 [5]) of the same sequence?
**A.** The binding signal was 11.7 upbm affinity estimate (log intensity, higher = more binding, comparable within an allelic series).

**Q.** And the binding signal (NKX3-2 [6])?
**A.** The binding signal was 11.9 upbm affinity estimate (log intensity, higher = more binding, comparable within an allelic series).

**Q.** How did the binding signal (NKX2-6 [1]) turn out when CCGTAGCA was run?
**A.** Its binding signal is 9.41 upbm affinity estimate (log intensity, higher = more binding, comparable within an allelic series).

**Q.** What about the binding signal (NKX2-6 [2]) of the same sequence?
**A.** Its binding signal is 9.46 upbm affinity estimate (log intensity, higher = more binding, comparable within an allelic series).

**Q.** Which results are given for GAAGAGCA?
**A.** binding signal (NKX2-6 [1]): 11.4 upbm affinity estimate (log intensity, higher = more binding, comparable within an allelic series); binding signal (NKX2-6 [2]): 9.71 upbm affinity estimate (log intensity, higher = more binding, comparable within an allelic series)

**Q.** How did the binding signal (PITX2) turn out when CGAGCGTC was run?
**A.** Its binding signal is 7.93 upbm affinity estimate (log intensity, higher = more binding, comparable within an allelic series).

**Q.** What does the source list for CCGGGAAC?
**A.** binding signal (NKX2-6 [1]): 9.33 upbm affinity estimate (log intensity, higher = more binding, comparable within an allelic series); binding signal (NKX2-6 [2]): 9.31 upbm affinity estimate (log intensity, higher = more binding, comparable within an allelic series); binding signal (NKX3-2 [5]): 10.5 upbm affinity estimate (log intensity, higher = more binding, comparable within an allelic series); binding signal (NKX3-2 [6]): 10.5 upbm affinity estimate (log intensity, higher = more binding, comparable within an allelic series)

**Q.** For GGTATTAA, which binding signal (PITX2) is on record?
**A.** Its binding signal is 12.3 upbm affinity estimate (log intensity, higher = more binding, comparable within an allelic series).

**Q.** How did the binding signal (HOXD13) turn out when TAACTAAA was run?
**A.** Its binding signal is 10.7 upbm affinity estimate (log intensity, higher = more binding, comparable within an allelic series).

**Q.** With AGACTATA as the sequence, how does the binding signal (HOXD13) read?
**A.** The binding signal was 10.7 upbm affinity estimate (log intensity, higher = more binding, comparable within an allelic series).

**Q.** For GACGTTTA, which binding signal (HOXD13) is on record?
**A.** Its binding signal is 10.7 upbm affinity estimate (log intensity, higher = more binding, comparable within an allelic series).

**Q.** Which binding signal (PITX2) does the source give for AAGCTAGG here?
**A.** The binding signal was 9.89 upbm affinity estimate (log intensity, higher = more binding, comparable within an allelic series).

**Q.** And the binding signal (NKX3-2 [5])?
**A.** The binding signal was 10.4 upbm affinity estimate (log intensity, higher = more binding, comparable within an allelic series).

**Q.** And the binding signal (NKX3-2 [6])?
**A.** Its binding signal is 10.4 upbm affinity estimate (log intensity, higher = more binding, comparable within an allelic series).

**Q.** Which results are given for AATTAGGT?
**A.** binding signal (SHOX): 9.2 upbm affinity estimate (log intensity, higher = more binding, comparable within an allelic series); binding signal (PROP1 [7]): 11 upbm affinity estimate (log intensity, higher = more binding, comparable within an allelic series); binding signal (HESX1): 8.66 upbm affinity estimate (log intensity, higher = more binding, comparable within an allelic series); binding signal (PROP1 [8]): 10.6 upbm affinity estimate (log intensity, higher = more binding, comparable within an allelic series); binding signal (PROP1 [9]): 7.74 upbm affinity estimate (log intensity, higher = more binding, comparable within an allelic series)

**Q.** For CTAAGCCC, which binding signal (PITX2) is on record?
**A.** Its binding signal is 12.3 upbm affinity estimate (log intensity, higher = more binding, comparable within an allelic series).

**Q.** What about the binding signal (CRX) of the same sequence?
**A.** The binding signal was 11.5 upbm affinity estimate (log intensity, higher = more binding, comparable within an allelic series).

**Q.** Which binding signal (PITX2) does the source give for GATGAGCC here?
**A.** Its binding signal is 9.56 upbm affinity estimate (log intensity, higher = more binding, comparable within an allelic series).

**Q.** Which binding signal (HOXD13) does the source give for TATATCAA here?
**A.** Its binding signal is 10.8 upbm affinity estimate (log intensity, higher = more binding, comparable within an allelic series).

**Q.** ATCATTCA was tested. Which binding signal (HOXD13) did it give?
**A.** The binding signal was 10.6 upbm affinity estimate (log intensity, higher = more binding, comparable within an allelic series).

**Q.** With ACACAATA as the sequence, how does the binding signal (HOXD13) read?
**A.** Its binding signal is 10.6 upbm affinity estimate (log intensity, higher = more binding, comparable within an allelic series).

**Q.** Which binding signal (PITX2) does the source give for GCGGCGCC here?
**A.** The binding signal was 7.97 upbm affinity estimate (log intensity, higher = more binding, comparable within an allelic series).

**Q.** GTTAAAGA was tested. Which binding signal (HOXD13) did it give?
**A.** The binding signal was 10.8 upbm affinity estimate (log intensity, higher = more binding, comparable within an allelic series).

**Q.** Which binding signal (PITX2) does the source give for CGGGCACA here?
**A.** The binding signal was 8 upbm affinity estimate (log intensity, higher = more binding, comparable within an allelic series).

**Q.** AGGAGGCC was tested. Which binding signal (PITX2) did it give?
**A.** The binding signal was 8.05 upbm affinity estimate (log intensity, higher = more binding, comparable within an allelic series).

**Q.** What about the binding signal (PROP1 [7]) of the same sequence?
**A.** The binding signal was 6.87 upbm affinity estimate (log intensity, higher = more binding, comparable within an allelic series).

**Q.** And the binding signal (PROP1 [8])?
**A.** The binding signal was 6.81 upbm affinity estimate (log intensity, higher = more binding, comparable within an allelic series).

**Q.** What about the binding signal (PROP1 [9]) of the same sequence?
**A.** The binding signal was 6.57 upbm affinity estimate (log intensity, higher = more binding, comparable within an allelic series).
